Laboratory results from the supplement of paper PMC10849652.
Of roughly 7,900 targets only a part is listed; those with a hit were picked by preference. About 0.6% of all pairs of compound and target were hits.

How the values were obtained:
Test in all cases: log2 fold change, soluble protein after heating vs DMSO (PISA); higher = thermal stabilisation; K562 cells, 10 uM, 30 min; active = over 0.2 and 3.5 SD of the protein, either way, in both replicates (recomputed)
[1] = compound: C1=CC=C(C=C1)[C@H](COC2=CC3=C(C=C2)NC(=O)N3)NC(=O)C4=CC=CN(C4=O)CC5=CC(=C(C=C5)F)F
In short: (§1)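 K562 cells at 2×10^6 cells/mL were exposed to 10 μM compound for 30 min, then aliquots were heated for 3 min across 48°C-58°C, pooled, and extracted in PBS containing 0.5% NP-40 at 4°C. The supernatant after 21,000xg for 90 min was taken as soluble protein and measured by TMTpro 16plex LC-MS/MS with channel sums equalised. Thermal stability is reported relative to control samples, with values from duplicates. Fold changes are given on a log2 scale.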

[2] = compound: CC1=C(SC2=C1C(=N[C@H](C3=NN=C(N32)C)CC(=O)N)C4=CC=C(C=C4)Cl)C
In short: as §1

[3] = compound: CC1=C2C(=CC=C1)N=C(N(C2=O)C3=CC=CC=C3C)CN4C=NC5=C(N=CN=C54)N
In short: as §1

[4] = compound: Cc1sc2c(c1C)C(c1ccc(Cl)cc1)=N[C@@H](CC(=O)OC(C)(C)C)c1nnc(C)n1-2
In short: as §1

[5] = compound: c1ccc([C@@H]2C[C@H]2NC2CCNCC2)cc1
In short: as §1

Measured: log2 fold change

PEF1 (UniProt Q9UBV8)
inactive: [1] 0.01 | [2] 0.185 | [3] 0.047 | [4] -0.178 | [5] -0.014

PTDSS1 (UniProt P48651)
inactive: [1] -0.027 | [2] -0.072 | [3] -0.115 | [4] 0.042 | [5] 0.017

PHLDB1 isoform 2 (UniProt Q86UU1)
inactive: [1] -0.006 | [2] 0.073 | [3] 0.081 | [4] 0.008 | [5] 0.002

PIP4P1 isoform 2 (UniProt Q86T03)
inactive: [1] -0.016 | [2] -0.106 | [3] -0.118 | [4] -0.002 | [5] 0.05

PDS5A (UniProt Q29RF7)
inactive: [1] -0.34 | [2] 0.066 | [3] 0.096 | [4] 0.038 | [5] -0.105

POLD1 (UniProt P28340)
inactive: [1] 0.017 | [2] 0.019 | [3] 0.094 | [4] 0.048 | [5] 0

PTPA (UniProt A6PVN8)
inactive: [1] 0.011 | [2] 0.011 | [3] 0.001 | [4] -0.015 | [5] 0.148

PIP4K2A (UniProt P48426)
inactive: [1] -0.091 | [2] 0.032 | [3] 0.049 | [4] 0.033 | [5] -0.024

PPP2R5A (UniProt Q15172)
inactive: [1] -0.036 | [2] 0.07 | [3] -0.006 | [4] -0.08 | [5] -0.08

PGGT1B (UniProt P53609)
inactive: [1] 0.025 | [2] 0.066 | [3] 0.051 | [4] -0.018 | [5] -0.004

POLR2B (UniProt P30876)
inactive: [1] -0.028 | [2] 0.105 | [3] 0.047 | [4] 0.159 | [5] -0.053

PRMT8 (UniProt Q9NR22)
inactive: [1] -0.002 | [2] 0.133 | [3] 0.046 | [4] -0.028 | [5] -0.015

PSME4 (UniProt Q14997)
inactive: [1] -0.041 | [2] 0.017 | [3] 0.017 | [4] -0.025 | [5] -0.048

PRPF38B (UniProt Q5VTL8)
UniProt Q5VTL8, sequence (Q5VTL8 whole entry, looked up): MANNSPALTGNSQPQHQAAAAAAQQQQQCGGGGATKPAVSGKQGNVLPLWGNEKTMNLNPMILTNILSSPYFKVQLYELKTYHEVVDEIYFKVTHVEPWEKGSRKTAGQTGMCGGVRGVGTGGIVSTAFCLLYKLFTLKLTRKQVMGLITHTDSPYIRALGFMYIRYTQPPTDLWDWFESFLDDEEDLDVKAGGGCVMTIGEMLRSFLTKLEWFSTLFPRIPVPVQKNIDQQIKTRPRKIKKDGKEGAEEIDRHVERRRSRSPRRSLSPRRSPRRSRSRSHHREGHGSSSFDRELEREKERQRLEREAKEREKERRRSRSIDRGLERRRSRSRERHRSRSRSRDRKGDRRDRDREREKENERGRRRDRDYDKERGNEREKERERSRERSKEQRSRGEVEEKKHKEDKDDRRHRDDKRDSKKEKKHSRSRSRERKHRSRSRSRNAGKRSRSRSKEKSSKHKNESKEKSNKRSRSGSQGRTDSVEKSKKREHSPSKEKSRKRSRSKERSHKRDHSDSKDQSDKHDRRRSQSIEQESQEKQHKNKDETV
inactive: [1] 0.038 | [2] 0.066 | [3] 0.052 | [4] 0.056 | [5] 0.032

PSMC3 (UniProt P17980)
UniProt P17980, sequence (P17980 whole entry, looked up): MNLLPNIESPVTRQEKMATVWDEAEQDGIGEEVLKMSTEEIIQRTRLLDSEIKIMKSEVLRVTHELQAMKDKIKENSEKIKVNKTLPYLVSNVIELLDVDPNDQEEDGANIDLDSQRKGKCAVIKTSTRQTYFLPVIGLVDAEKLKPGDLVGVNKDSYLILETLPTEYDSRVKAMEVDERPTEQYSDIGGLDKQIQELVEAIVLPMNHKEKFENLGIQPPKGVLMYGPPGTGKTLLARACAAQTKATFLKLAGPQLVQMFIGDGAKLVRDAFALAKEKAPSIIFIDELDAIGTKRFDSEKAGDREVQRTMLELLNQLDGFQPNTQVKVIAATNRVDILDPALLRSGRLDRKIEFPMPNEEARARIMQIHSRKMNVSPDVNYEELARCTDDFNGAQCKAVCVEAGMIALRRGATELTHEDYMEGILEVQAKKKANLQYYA
inactive: [1] 0.014 | [2] -0.083 | [3] -0.058 | [4] 0 | [5] 0

PEX13 (UniProt Q92968)
inactive: [1] -0.064 | [2] 0.05 | [3] 0.078 | [4] -0.107 | [5] 0.001

PDE2A (UniProt O00408)
inactive: [1] 0.079 | [2] 0.08 | [3] 0.16 | [4] -0.024 | [5] 0.065

POLA2 (UniProt Q14181)
inactive: [1] -0.023 | [2] 0.048 | [3] 0.114 | [4] -0.006 | [5] 0.034

PRKCB isoform 2 (UniProt P05771)
inactive: [1] -0.034 | [2] 0.028 | [3] 0.053 | [4] 0.027 | [5] -0.008

PIK3CB (UniProt P42338)
inactive: [1] -0.068 | [2] 0.014 | [4] -0.01 | [5] 0.005
active: [3] 0.213

PSMD2 (UniProt Q13200)
inactive: [1] 0.026 | [2] -0.097 | [3] -0.059 | [4] 0.008 | [5] 0.016

PXK (UniProt Q7Z7A4)
inactive: [1] -0.015 | [2] 0.04 | [3] 0.098 | [4] 0.011 | [5] -0.045

PRIM1 (UniProt P49642)
inactive: [1] -0.149 | [2] -0.033 | [3] 0.053 | [4] 0.033 | [5] 0.01

PRPF38A (UniProt Q8NAV1)
UniProt Q8NAV1, sequence (Q8NAV1 whole entry, looked up): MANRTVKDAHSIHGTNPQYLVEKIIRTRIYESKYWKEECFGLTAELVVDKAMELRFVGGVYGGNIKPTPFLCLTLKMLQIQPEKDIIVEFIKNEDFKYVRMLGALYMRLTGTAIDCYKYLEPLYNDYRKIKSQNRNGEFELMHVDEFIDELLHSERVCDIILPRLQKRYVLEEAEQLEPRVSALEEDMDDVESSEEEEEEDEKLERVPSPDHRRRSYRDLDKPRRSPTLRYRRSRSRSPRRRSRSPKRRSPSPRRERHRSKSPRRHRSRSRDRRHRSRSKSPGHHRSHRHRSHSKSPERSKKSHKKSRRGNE
inactive: [1] 0.014 | [2] -0.011 | [3] 0.024 | [4] 0.007 | [5] 0.015

PMVK (UniProt Q15126)
inactive: [1] -0.156 | [2] 0.004 | [3] 0.116 | [4] 0.063 | [5] 0.028

PRKACA (UniProt P17612)
inactive: [1] -0.01 | [2] 0.005 | [3] -0.053 | [4] -0.009 | [5] 0.035

PPID (UniProt Q08752)
inactive: [1] -0.079 | [2] 0.031 | [3] 0.036 | [4] -0.035 | [5] -0.031

PIP4K2B (UniProt P78356)
inactive: [1] -0.102 | [2] 0.018 | [3] -0.034 | [4] -0.038 | [5] -0.026

PLBD1 (UniProt Q6P4A8)
inactive: [1] 0.005 | [2] -0.011 | [3] -0.018 | [4] -0.006 | [5] 0.013

PSMC2 (UniProt P35998)
inactive: [1] 0.031 | [2] -0.085 | [3] -0.092 | [4] 0.002 | [5] 0.001

PRUNE1 (UniProt Q86TP1)
UniProt Q86TP1, sequence (Q86TP1 whole entry, looked up): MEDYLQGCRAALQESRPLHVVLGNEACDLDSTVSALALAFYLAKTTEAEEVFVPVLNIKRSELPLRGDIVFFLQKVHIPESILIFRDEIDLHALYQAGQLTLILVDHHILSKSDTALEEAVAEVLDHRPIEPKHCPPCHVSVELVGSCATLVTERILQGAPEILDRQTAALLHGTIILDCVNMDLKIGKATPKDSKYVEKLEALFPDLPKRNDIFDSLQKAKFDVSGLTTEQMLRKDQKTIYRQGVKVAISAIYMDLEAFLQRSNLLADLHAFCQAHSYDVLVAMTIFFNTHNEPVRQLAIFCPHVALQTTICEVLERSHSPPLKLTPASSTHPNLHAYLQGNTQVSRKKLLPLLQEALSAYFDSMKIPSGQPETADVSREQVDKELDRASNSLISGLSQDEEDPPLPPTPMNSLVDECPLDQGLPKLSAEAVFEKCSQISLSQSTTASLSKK
inactive: [1] -0.025 | [2] -0.002 | [3] 0.023 | [4] 0 | [5] -0.007

POLD3 (UniProt Q15054)
inactive: [1] -0.027 | [2] 0.14 | [3] 0.104 | [4] -0.037 | [5] -0.009

POLR1A (UniProt O95602)
UniProt O95602, sequence (O95602 whole entry, looked up): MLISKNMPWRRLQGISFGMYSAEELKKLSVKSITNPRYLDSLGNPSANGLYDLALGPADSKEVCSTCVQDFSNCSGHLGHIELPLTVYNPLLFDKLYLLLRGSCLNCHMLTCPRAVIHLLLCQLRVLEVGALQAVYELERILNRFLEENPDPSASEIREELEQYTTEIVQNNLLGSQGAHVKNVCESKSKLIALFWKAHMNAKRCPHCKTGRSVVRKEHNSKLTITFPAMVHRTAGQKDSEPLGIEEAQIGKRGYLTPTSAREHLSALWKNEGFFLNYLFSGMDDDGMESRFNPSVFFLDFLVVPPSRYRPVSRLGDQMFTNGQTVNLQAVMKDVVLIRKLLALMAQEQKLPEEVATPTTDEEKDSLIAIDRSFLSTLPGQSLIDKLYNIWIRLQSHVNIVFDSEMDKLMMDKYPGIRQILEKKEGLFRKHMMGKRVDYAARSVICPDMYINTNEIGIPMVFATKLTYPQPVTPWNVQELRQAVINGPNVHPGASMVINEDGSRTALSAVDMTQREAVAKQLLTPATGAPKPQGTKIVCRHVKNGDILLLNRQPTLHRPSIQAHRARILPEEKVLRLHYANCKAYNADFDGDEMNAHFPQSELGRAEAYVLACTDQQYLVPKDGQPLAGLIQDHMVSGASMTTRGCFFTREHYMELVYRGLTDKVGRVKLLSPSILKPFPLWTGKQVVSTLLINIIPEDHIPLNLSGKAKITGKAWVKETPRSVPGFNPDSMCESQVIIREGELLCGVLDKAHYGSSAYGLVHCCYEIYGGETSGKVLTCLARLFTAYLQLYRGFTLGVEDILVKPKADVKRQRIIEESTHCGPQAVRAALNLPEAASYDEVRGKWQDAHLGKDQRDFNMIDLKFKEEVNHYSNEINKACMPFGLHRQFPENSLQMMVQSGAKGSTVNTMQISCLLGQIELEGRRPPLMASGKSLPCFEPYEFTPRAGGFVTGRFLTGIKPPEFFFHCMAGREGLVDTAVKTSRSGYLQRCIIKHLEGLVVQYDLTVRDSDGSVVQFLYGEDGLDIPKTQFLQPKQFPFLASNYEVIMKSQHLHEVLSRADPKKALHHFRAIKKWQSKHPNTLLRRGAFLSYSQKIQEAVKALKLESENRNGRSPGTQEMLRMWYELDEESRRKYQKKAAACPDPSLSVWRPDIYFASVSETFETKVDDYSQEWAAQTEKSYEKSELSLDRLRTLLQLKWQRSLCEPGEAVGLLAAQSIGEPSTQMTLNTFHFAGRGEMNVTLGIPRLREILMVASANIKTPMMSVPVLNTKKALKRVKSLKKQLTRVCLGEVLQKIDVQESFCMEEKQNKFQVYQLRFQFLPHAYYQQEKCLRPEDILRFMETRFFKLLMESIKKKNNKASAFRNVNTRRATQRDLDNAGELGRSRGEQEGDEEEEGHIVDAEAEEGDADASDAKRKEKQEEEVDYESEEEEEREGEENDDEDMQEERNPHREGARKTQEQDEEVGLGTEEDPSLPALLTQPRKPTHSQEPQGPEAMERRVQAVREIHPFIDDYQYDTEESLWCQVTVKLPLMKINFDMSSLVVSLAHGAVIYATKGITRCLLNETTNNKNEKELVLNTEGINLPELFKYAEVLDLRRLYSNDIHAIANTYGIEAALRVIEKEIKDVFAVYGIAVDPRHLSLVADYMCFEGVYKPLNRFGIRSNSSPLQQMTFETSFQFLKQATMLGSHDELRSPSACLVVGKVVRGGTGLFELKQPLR
inactive: [1] 0.049 | [2] -0.043 | [3] -0.044 | [4] 0.096 | [5] -0.015

PTPN23 (UniProt Q9H3S7)
inactive: [1] -0.038 | [2] 0.048 | [3] 0.054 | [4] 0 | [5] 0.038

PPT1 (UniProt P50897)
UniProt P50897, sequence (P50897 whole entry, looked up): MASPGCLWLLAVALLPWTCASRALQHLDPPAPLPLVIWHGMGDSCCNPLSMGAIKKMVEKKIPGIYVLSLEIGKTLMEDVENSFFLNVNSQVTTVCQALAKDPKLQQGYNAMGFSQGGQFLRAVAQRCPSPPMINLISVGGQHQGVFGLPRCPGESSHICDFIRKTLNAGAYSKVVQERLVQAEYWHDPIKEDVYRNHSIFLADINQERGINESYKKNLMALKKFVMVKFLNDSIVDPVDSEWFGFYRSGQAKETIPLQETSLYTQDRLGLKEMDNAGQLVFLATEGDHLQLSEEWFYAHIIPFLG
inactive: [1] 0.047 | [2] 0.021 | [3] 0 | [4] -0.003 | [5] -0.003

PEA15 isoform 2 (UniProt Q15121)
inactive: [1] -0.014 | [2] 0.1 | [3] 0.116 | [4] -0.063 | [5] -0.015

PRKAR1A (UniProt P10644)
inactive: [1] 0.213 | [2] -0.019 | [3] 0.119 | [4] 0.041 | [5] -0.008

PRMT3 (UniProt O60678)
inactive: [1] -0.1 | [2] 0.077 | [3] 0.024 | [4] -0.013 | [5] 0.001

PSMB4 (UniProt P28070)
inactive: [1] 0.024 | [2] -0.037 | [3] -0.038 | [4] -0.009 | [5] 0.03

PRPF3 (UniProt O43395)
inactive: [1] -0.09 | [2] -0.208 | [3] 0.08 | [4] -0.017 | [5] 0.115

PIP4K2C (UniProt Q8TBX8)
inactive: [1] -0.148 | [2] 0.034 | [3] 0.05 | [4] -0.029 | [5] -0.042

PCBP1 (UniProt Q15365)
inactive: [1] -0.045 | [2] 0.047 | [3] 0.048 | [4] -0.03 | [5] 0

PIK3R1 (UniProt P27986)
inactive: [1] -0.059 | [2] 0.019 | [3] 0.138 | [4] 0.005 | [5] -0.027

PRKCG (UniProt P05129)
inactive: [1] -0.216 | [2] -0.025 | [3] 0.033 | [4] -0.017 | [5] 0.077

PMPCA (UniProt Q10713)
inactive: [1] -0.015 | [2] 0.121 | [3] 0.06 | [4] 0.018 | [5] -0.047

PSMD8 (UniProt P48556)
UniProt P48556, sequence (P48556 whole entry, looked up): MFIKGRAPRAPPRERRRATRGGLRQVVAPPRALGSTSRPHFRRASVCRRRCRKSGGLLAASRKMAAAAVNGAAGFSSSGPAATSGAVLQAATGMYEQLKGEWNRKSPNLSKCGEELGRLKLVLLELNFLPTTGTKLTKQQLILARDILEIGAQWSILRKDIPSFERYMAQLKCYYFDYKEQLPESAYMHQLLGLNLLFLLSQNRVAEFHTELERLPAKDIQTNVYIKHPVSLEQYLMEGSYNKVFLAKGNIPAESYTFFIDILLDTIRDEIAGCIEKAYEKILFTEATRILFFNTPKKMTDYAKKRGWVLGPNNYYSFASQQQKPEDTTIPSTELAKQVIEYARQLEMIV
inactive: [1] 0.014 | [2] -0.07 | [3] -0.01 | [4] -0.001 | [5] 0.071

POMK (UniProt Q9H5K3)
inactive: [1] 0.04 | [2] 0.027 | [3] -0.041 | [4] -0.067 | [5] -0.022

POLR2D (UniProt O15514)
inactive: [1] 0.003 | [2] 0.134 | [3] -0.006 | [4] 0.17 | [5] 0.045

PSMD5 (UniProt Q16401)
UniProt Q16401, sequence (Q16401 whole entry, looked up): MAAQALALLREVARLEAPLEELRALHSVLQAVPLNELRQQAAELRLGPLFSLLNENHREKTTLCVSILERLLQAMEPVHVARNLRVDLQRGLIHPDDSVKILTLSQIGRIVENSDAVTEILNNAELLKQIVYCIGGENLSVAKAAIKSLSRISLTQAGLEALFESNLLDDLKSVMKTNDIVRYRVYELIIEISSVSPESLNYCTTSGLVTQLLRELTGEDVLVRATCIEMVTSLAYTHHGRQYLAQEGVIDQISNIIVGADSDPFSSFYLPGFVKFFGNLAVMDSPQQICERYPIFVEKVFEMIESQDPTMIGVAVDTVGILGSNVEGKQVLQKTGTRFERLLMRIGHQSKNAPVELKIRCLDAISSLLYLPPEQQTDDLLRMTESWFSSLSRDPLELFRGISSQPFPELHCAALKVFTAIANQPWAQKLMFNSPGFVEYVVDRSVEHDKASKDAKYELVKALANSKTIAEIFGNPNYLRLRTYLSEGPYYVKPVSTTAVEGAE
inactive: [1] 0 | [2] 0.028 | [3] 0.006 | [4] -0.006 | [5] -0.001

PRPSAP2 (UniProt O60256)
UniProt O60256, sequence (O60256 whole entry, looked up): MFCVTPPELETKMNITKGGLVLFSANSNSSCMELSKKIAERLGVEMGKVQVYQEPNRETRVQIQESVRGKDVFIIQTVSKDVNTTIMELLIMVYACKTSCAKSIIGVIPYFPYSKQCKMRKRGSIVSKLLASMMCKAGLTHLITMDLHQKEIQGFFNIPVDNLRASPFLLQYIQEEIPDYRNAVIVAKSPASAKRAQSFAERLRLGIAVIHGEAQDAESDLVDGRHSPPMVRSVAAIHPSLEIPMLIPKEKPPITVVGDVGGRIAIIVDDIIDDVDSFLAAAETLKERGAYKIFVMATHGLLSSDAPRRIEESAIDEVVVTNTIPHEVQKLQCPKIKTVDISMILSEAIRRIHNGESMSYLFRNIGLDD
inactive: [1] 0.009 | [2] -0.026 | [3] -0.027 | [4] -0.012 | [5] 0

PNPLA2 (UniProt Q96AD5)
inactive: [1] 0.06 | [2] 0.014 | [3] 0.037 | [4] 0.068 | [5] -0.046

PSMD11 (UniProt O00231)
inactive: [1] 0.043 | [2] -0.049 | [3] -0.053 | [4] -0.017 | [5] 0

PTP4A1 (UniProt Q93096)
inactive: [1] -0.002 | [2] 0.109 | [3] 0.037 | [4] 0.001 | [5] -0.031

PPIL4 (UniProt Q8WUA2)
inactive: [1] 0.012 | [2] -0.022 | [3] 0.036 | [4] 0.039 | [5] 0.016

PMPCB (UniProt O75439)
inactive: [1] 0.005 | [2] 0.111 | [3] 0.01 | [4] 0.012 | [5] -0.053
